Results as given in PubChem BioAssay.
Values without a mark were called inactive. No rule for the calls is given here.

test system: Aerobactin synthetase IucA (Klebsiella pneumoniae, hypervirulent); test: IucA enzyme inhibition, biochemical, LOPAC library, absorbance readout (AID 1346212); settings: IucA enzyme assay, absorbance (OD) readout; active compounds read low;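 tested at 8 µM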;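 also: 100% = no compound wells and 0% = no enzyme wells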

Going from `CC(C)(C)NC(=O)[C@H]1CC[C@H]2[C@@H]3CC[C@H]4NC(=O)C=C[C@]4(C)[C@H]3CC[C@]12C` to `CC(=O)[C@H]1CC[C@H]2[C@@H]3CCC4=CC(=O)CC[C@]4(C)[C@H]3CC[C@]12C`, the remaining activity rises from 119% to 123%.

First: Cc1nc2sccn2c(=O)c1CCN1CCC(=C(c2ccc(F)cc2)c2ccc(F)cc2)CC1
Second: Cc1nc2sccn2c(=O)c1CCN1CCC(=C(c2ccccc2)c2ccc(F)cc2)CC1
The remaining activity of the first is lower: 99.1% for the first, 123% for the second.

First: COc1ccc(NC=O)c(C(=O)CCNC(C)=O)c1
Second: COc1ccc(/C=C/C(=O)Nc2ccccc2C(=O)O)cc1OC
The remaining activity of the first is higher: 95% for the first, 92.2% for the second.

Compared with `CNCCC(Oc1ccccc1C)c1ccccc1` (centres undefined), `COc1ccc2c(c1)c(CC(=O)O)c(C)n2C(=O)c1ccccc1` is higher in remaining activity: 102% for the first, 111% for the second.

Compared with `O=C(O)CCC(=O)N1CCCC1C(=O)O` (centres undefined), `CC1CCN(CC[C@H]2CCCN2S(=O)(=O)c2cccc(O)c2)CC1` is higher in remaining activity: 98.4% for the first, 125% for the second.

Going from `CN[C@H](CC(C)C)C(=O)N[C@H]1C(=O)N[C@@H](CC(N)=O)C(=O)N[C@H]2C(=O)N[C@H]3C(=O)N[C@H](C(=O)N[C@H](C(=O)O)c4cc(O)cc(O)c4-c4cc3ccc4O)[C@H](O)c3ccc(c(Cl)c3)Oc3cc2cc(c3O[C@@H]2O[C@H](CO)[C@@H](O)[C@H](O)[C@H]2O[C@H]2C[C@](C)(N)[C@H](O)[C@H](C)O2)Oc2ccc(cc2Cl)[C@H]1O` to `CC[C@]1(O)C[C@H]2CN(CCc3c([nH]c4ccccc34)[C@@](C(=O)OC)(c3cc4c(cc3OC)N(C=O)[C@H]3[C@@](O)(C(=O)OC)[C@H](OC(C)=O)[C@]5(CC)C=CCN6CC[C@]43[C@@H]65)C2)C1`, the remaining activity rises from 98.6% to 109%.

Going from `CC(C)(C)c1ccc(/C=C/C(=O)Nc2ccc3c(c2)OCCO3)cc1` to `C/C(=C\c1ccc(C(=O)O)cc1)c1ccc2c(c1)C(C)(C)CCC2(C)C`, the remaining activity falls from 107% to 97.8%.

Compared with `Cc1cn([C@H]2C=C[C@@H](CO)O2)c(=O)[nH]c1=O`, `Cc1nc2c([nH]1)c(=O)n(C)c(=O)n2Cc1ccco1` is lower in remaining activity: 106% for the first, 99.1% for the second.

First: COc1ccc2c(c1)c(CC(=O)O)c(C)n2Cc1ccc(F)cc1
Second: COc1ccc(CCNC[C@@H](O)c2ccc(O)cc2)cc1OC
The remaining activity of the first is higher: 101% for the first, 91.4% for the second.

Compared with `CN1CC(=O)NC1=NC(=O)Nc1cccc(Cl)c1`, `Cn1ccc2cc(NC(=O)Nc3cccnc3)ccc21` is higher in remaining activity: 98.9% for the first, 117% for the second.

First: C#CCn1c(=O)c2c(ncn2C)n(C)c1=O
Second: Cn1c(=O)[nH]c2ncn(C)c2c1=O
The remaining activity of the first is lower: 109% for the first, 113% for the second.

Compared with `CC1=C(C)C(=O)C(CCCCC#CCCCC#CCO)=C(C)C1=O`, `CC1(C)CCC2=C(O1)c1ccccc1C(=O)C2=O` is lower in remaining activity: 118% for the first, 113% for the second.

First: O=Nc1ccc2oc(=O)ccc2c1
Second: Oc1ccc(C2CNCc3sccc32)cc1O (centres undefined)
The remaining activity of the first is higher: 103% for the first, 99.3% for the second.

Going from `N=c1ccn2c(n1)O[C@H]1[C@H](O)[C@@H](CO)O[C@H]12` to `CC(=O)N1CCN(c2ccc(OC[C@H]3CO[C@](Cn4ccnc4)(c4ccc(Cl)cc4Cl)O3)cc2)CC1`, the remaining activity rises from 95.9% to 121%.

Going from `C[C@@H](N)C1CCC(C(=O)Nc2ccncc2)CC1` (some centres undefined) to `CCOC(=O)C12CC1/C(=N\O)c1ccccc1O2` (centres undefined), the remaining activity rises from 107% to 108%.

First: COc1cc2c(cc1OC)[C@@H](c1ccccc1)CN(C)CC2
Second: COc1cc(NS(C)(=O)=O)ccc1Nc1c2ccccc2nc2ccccc12
The remaining activity of the first is lower: 102% for the first, 108% for the second.

First: NC(=O)c1cc[n+](CC2=C(C(=O)O)N3C(=O)[C@@H](NC(=O)[C@@H](c4ccccc4)S(=O)(=O)[O-])[C@H]3SC2)cc1
Second: OCc1cc(C(O)CNCCCCCCOCCCCc2ccccc2)ccc1O (centres undefined)
The remaining activity of the first is lower: 107% for the first, 122% for the second.

First: O=c1[nH]c2cc(C(F)(F)F)ccc2n1-c1cc(C(F)(F)F)ccc1O
Second: O=[N+]([O-])c1ccc(-c2nc(-c3ccc(F)cc3)c(-c3ccncc3)[nH]2)cc1
The remaining activity of the first is higher: 112% for the first, 95.7% for the second.

First: CC(N)=NCc1cccc(CN)c1
Second: CCC1(O)CC2CN(CCc3c([nH]c4ccccc34)[C@@](C(=O)OC)(c3cc4c(cc3OC)N(C)C3[C@]45CCN4CC=C[C@@](CC)([C@@H](OC(C)=O)[C@]3(O)C(=O)OC)[C@H]45)C2)C1 (some centres undefined)
The remaining activity of the first is higher: 103% for the first, 102% for the second.

Work on `CCCCCCC(=O)OC1CC(C)(C)NC(C)(C)C1` yielded a remaining activity of 109%.
